Reference: PubChem BioAssay AID703 (NMMLSC, 2007)

The compounds below were run against Integrin alpha-4 (Homo sapiens) (UniProt P13612) (assay: enhancers of LDV-FITC binding to VLA-4, dose response, cell-based, flow cytometry (AID 703)). Conditions: Jurkat cells, active compounds read high; call rule not given here.
Integrin alpha-4 (Homo sapiens), sequence (P13612 whole entry, looked up): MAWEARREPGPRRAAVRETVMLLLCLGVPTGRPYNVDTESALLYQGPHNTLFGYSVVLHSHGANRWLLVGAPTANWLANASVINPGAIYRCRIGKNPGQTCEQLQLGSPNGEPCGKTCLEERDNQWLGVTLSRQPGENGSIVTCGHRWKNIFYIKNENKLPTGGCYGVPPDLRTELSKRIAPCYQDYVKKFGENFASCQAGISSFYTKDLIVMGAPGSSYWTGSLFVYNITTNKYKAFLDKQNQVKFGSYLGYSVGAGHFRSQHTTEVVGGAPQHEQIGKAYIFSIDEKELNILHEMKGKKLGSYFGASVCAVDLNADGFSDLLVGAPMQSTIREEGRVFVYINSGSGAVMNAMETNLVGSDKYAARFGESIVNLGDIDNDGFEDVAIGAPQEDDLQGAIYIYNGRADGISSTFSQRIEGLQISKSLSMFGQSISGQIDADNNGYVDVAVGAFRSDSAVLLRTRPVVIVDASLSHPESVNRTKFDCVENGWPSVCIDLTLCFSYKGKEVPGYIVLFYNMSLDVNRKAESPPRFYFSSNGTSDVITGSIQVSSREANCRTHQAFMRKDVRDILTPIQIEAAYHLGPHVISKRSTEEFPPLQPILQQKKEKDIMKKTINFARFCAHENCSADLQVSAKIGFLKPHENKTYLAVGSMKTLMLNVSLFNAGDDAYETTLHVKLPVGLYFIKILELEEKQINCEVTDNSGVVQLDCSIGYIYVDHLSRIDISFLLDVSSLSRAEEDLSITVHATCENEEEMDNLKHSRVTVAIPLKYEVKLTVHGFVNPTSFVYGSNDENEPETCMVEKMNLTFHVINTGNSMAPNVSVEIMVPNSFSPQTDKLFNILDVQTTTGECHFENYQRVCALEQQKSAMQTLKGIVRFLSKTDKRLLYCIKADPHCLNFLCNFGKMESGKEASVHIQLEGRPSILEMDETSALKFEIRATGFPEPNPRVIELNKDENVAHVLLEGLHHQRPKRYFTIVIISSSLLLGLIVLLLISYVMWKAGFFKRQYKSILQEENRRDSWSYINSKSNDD

Activation at 0 C, inactive:
COC(=O)C1CCN(C(=O)NC(C)(C)C)CC1 0, N#Cc1c(N2CCCC2)nc(N)c2c(N)nc(N3CCCC3)cc12 0, CCCCC[C@H](O)/C=C/[C@H]1C=CC(=O)[C@@H]1C/C=C\CCCC(=O)O 0, CN(C)CCCN1c2ccccc2Sc2ccc(C(F)(F)F)cc21 0
